The values that follow come from PubChem BioAssay (Tox21).

Calls of active or inactive are those of the source. The call rests on the fitted dose curve; in most records, active means well fitted curve in the direction sought with a large enough effect in the repeat runs; inconclusive means weak or mixed curves; inactive means flat fitted curve, though single readings scatter.

A short description of the assay: qHTS assay to test for compound auto fluorescence at 590 nm (red) in HepG2 cells (AID 720674). The settings on record: HepG2 autofluorescence, red 540/590 nm, 1 h; series mostly up to 46 µM. The text has this: U.S. Tox21 Program National Center for Advancing Translational Sciences [NCATS] NIH Chemical Genomics Center [NCGC] U.S. Environmental Protection Agency [EPA] National Institutes of Environmental Health Sciences [NIEHS] National Toxicology Program [NTP] U.S. Food and Drug Administration [FDA] Tox21 Assay Overview: Compound auto fluorescence often interferes with screening of the compound library against various biological targets and signaling pathways. Some of these compounds may have fluorophoric properties. Such properties may interfere with the assay outputs resulting in false positives and/or negatives. To decrease such complications and ensure the compound activities are relevant in terms of biological response, the Tox21 10K compound library was screened for auto fluorescence. From the fluorophores used as reporter signals in our screening assays, the auto fluorescence equivalencies of compounds against three fluorophores have been evaluated: Triamterene, Fluorescein and Rose Bengal sodium for blue, green and red fluorescence, respectively. The fluorescence intensities were measured using Excitation/Emission wavelengths at 405/460nm, 485/535nm and 540/590nm for blue, green and red labels, respectively. This assay includes the red fluorescence data.
Tox21 Assay Protocol Summary: 2,000 HepG2 cells in 5 uL of culture medium (MEM containing 10% FBS) per well were dispensed into black wall/clear bottom 1536-well plates using a Multidrop Combi Dispenser (ThermoFisher Scientific, Waltham, MA). The assay plates were incubated overnight at 37 C to allow cell attachment to the well bottom, followed by the transfer of 23 nL compound or DMSO vehicle by a pintool work station (Kalypsys , San Diego, CA). After the assay plates were incubated for 1 hr at 37 C and 5% CO2, fluorescence intensities in the assay plates were measured by an Envision (PerkinElmer, Shelton, CT) plate reader using three labels for measuring blue, green and red fluorescence at […] 460, 535 and 590 nm respectively.
Background: qHTS replaces the single test concentration by a dilution series.
Regarding `CC(=O)OCC(=O)[C@H]1CC[C@H]2[C@@H]3CC[C@H]4C[C@H](O)CC[C@]4(C)[C@H]3C(=O)C[C@]12C`, the result was inactive.

As for `C[C@H]1CC[C@]2(NC1)O[C@H]1C[C@H]3[C@@H]4CC[C@H]5C[C@@H](O[C@@H]6O[C@H](CO)[C@H](O[C@@H]7O[C@H](CO)[C@@H](O)[C@H](O[C@@H]8OC[C@@H](O)[C@H](O)[C@H]8O)[C@H]7O[C@@H]7O[C@H](CO)[C@@H](O)[C@H](O)[C@H]7O)[C@H](O)[C@H]6O)CC[C@]5(C)[C@H]4CC[C@]3(C)[C@H]1[C@@H]2C`, the result was inactive. In the case of `C[C@H]1CC[C@]2(NC1)O[C@H]1C[C@H]3[C@@H]4CC[C@H]5C[C@@H](O)CC[C@]5(C)[C@H]4CC[C@]3(C)[C@H]1[C@@H]2C` it was “inactive”; in that of `Nc1ccc([N+](=O)[O-])cc1`, “inactive”. In the case of `N#CC(C#N)=Cc1cc(O)c(O)c(O)c1` it was “inactive”; in that of `Oc1ccc2c3c1O[C@H]1[C@@H](O)CC[C@@]4(O)[C@@H](C2)N(CC2CCC2)CC[C@]314`, “inactive”.

Turning to `Cc1ccccc1-n1c(CF)nc2ccc(N)cc2c1=O`, the molecule was called inactive.

In the case of `CCCCNC(C)(C)[P+](=O)O`, the molecule was called inactive. On to `CCOC(=O)C1(c2ccccc2)CCCN(C)CC1` (stereo not given), for which the call was inactive. For `CN1c2ccccc2C(NCCCCCCC(=O)O)c2ccc(Cl)cc2S1(=O)=O` (stereo not given) the value was “inactive”; for `CNC(C)C(O)c1ccc(O)cc1` (stereo not given), “inactive”; for `CCC(=O)O[C@@](Cc1ccccc1)(c1ccccc1)[C@@H](C)CN(C)C`, “inactive”. Turning to `COC(=O)[C@@H]1[C@H]2CC[C@@H](C[C@H]1OC(=O)c1ccccc1)N2C`, the outcome was inactive. Consider `c1csc(C2(N3CCCCC3)CCCCC2)c1`, for which the molecule was classed as inactive. As for `CCC/C=C/C=C/C(=O)O[C@H]1/C(=C/C(=O)OC)C[C@H]2C[C@H]([C@@H](C)O)OC(=O)C[C@H](O)C[C@@H]3C[C@H](OC(C)=O)C(C)(C)[C@](O)(C[C@@H]4C/C(=C/C(=O)OC)C[C@H](/C=C/C(C)(C)[C@]1(O)O2)O4)O3`, the call was inactive.

In the case of `C[C@]12N[C@H](Cc3ccccc31)c1ccccc12`, the result was inactive. Regarding `C=CCN1CC[C@]23c4c5ccc(O)c4O[C@H]2[C@@H](O)C=C[C@H]3[C@H]1C5`, the call was inactive. Turning to `CCC1(c2cnc[nH]2)Cc2ccccc2C1`, the call was inactive. In the case of `COc1ccc(OC)c(C[C@H](C)N)c1` it was “inactive”; in that of `C[N+]1(C)[C@@H]2CC[C@H]1CC(OC(=O)c1c[nH]c3ccccc13)C2` (stereo not given in full), “inactive”; in that of `F/C(COc1ccc2c(c1)[nH]c1ccccc12)=C1/CN2CCC1CC2`, “inactive”. `CCN(CC)C(=O)N[C@H]1C[C@@H]2c3cccc4[nH]cc(c34)C[C@H]2N(C)C1`: the molecule was called inactive. For the molecule `O=c1[nH]cc(N(CCCl)CCCl)c(=O)[nH]1`, the call was inactive. For the molecule `S=C(S)N1CCNCC1`, the molecule was called inactive.

For `C[N+]1(C)CCCCC1COC(=O)C(O)(c1ccccc1)c1ccccc1` (stereo not given), the call was inactive. Consider `ClC1=C(Cl)[C@]2(Cl)[C@@H]3[C@@H](Cl)[C@H]4O[C@H]4[C@@H]3C1(Cl)C2(Cl)Cl`, for which the molecule was called inactive. `CCCSc1cc(OC)c(CCN)cc1OC`: the molecule was called inactive. For the molecule `NCC[C@H](O)C(=O)N[C@@H]1C[C@H](N)[C@@H](O[C@H]2O[C@H](CN)[C@@H](O)[C@H](O)[C@H]2N)[C@H](O[C@@H]2O[C@H](CO)[C@@H](O)[C@H]2O)[C@H]1O`, the molecule was called inactive. `COc1ccc2c(c1)C13CCCC[C@@H]1C(C2)N(C)CC3` (stereo not given in full): the result was inactive. In the case of `CCNCC(O)c1cccc(O)c1` (stereo not given) it was “inactive”. With `CCC1(c2ccccc2)C(=O)NC(=O)N(C(=O)c2ccccc2)C1=O` (stereo not given), the outcome was inactive. With `Clc1ccc(C(Cn2ccnc2)OCc2csc3c(Cl)cccc23)c(Cl)c1` (stereo not given), the molecule was classed as inactive. For `C=C[C@H]1CN2CC[C@H]1C[C@@H]2[C@@H](O)c1ccnc2ccccc12`, the result was inactive. For the molecule `O=C1C=C2C=C[C@@H]3C[C@@]2(O1)[C@H]1CCCCN31`, the molecule was classed as inactive.

Consider `C#CC(C)(O)CC` (stereo not given), for which the call was inactive.

As for `CC(C)[C@@]1(NC(=O)[C@@H]2C[C@@H]3c4cccc5[nH]cc(c45)C[C@H]3N(C)C2)O[C@@]2(O)[C@@H]3CCCN3C(=O)[C@H](Cc3ccccc3)N2C1=O`, the molecule was classed as inactive. Consider `O=C(O)CCCO`, for which the outcome was inactive. As to `CN(C)CCCCCCN(C)C` (tested in a mixture with another compound), the molecule was called inactive. On to `O=P1(N(CCCl)CCCl)NC(OO)CCO1` (stereo not given), for which the outcome was inactive. `O=C1C(I)=CC(=C(c2cc(I)c(O)c(I)c2)c2ccccc2C(=O)O)C=C1I`: the molecule was classed as inactive.
